{"source": "PubChem BioAssay (NCATS)", "key": {"[1]": {"assay": "qHTS Assay for Identification of Small Molecule Agonists for Thrombopoietin (TPO) Signaling Pathway (AID 917); further: potency means the concentration at half of the fitted maximal effect", "procedure,_shortened": "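Stimulation at the TPO EC50 (26 pM final) was used to detect activators. Ba/F3 mouse cells bearing human TPO receptor and a luciferase reporter under the Glycoprotein IIb promoter were exposed to compounds for 24 hrs at 37 C.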"}, "[2]": {"molecular_target": "Pyruvate kinase (Leishmania mexicana) (UniProt Q27686)", "sequence (Q27686 2-499 E452W)": "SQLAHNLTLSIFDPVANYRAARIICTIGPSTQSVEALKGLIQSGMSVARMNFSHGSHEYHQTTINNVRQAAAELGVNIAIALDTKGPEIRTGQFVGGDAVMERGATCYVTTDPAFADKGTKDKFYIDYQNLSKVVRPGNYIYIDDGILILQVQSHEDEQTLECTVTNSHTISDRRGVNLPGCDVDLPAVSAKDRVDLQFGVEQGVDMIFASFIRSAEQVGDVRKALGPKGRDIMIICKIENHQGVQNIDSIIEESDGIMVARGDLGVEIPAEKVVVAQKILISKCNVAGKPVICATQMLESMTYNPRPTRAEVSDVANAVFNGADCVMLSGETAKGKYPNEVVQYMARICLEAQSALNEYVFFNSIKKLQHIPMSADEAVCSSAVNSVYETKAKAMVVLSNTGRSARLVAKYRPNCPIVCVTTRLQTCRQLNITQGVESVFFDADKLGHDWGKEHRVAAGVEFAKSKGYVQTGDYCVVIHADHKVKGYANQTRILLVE", "assay": "qHTS Validation Assay for Inhibitors of Leishmania Mexicana Pyruvate Kinase (AID 945); further: potency means the concentration at half of the fitted maximal effect", "procedure,_shortened": "(§1)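 Purified LmPYK (E451W mutant, 0.2 nM) was incubated 1 h at room temperature with 0.5 mM PEP and 0.1 mM ADP in 50 mM imidazole pH 7.2, 50 mM KCl, 7 mM MgCl2; ATP formed was read by PKLight luminescence, normalized to DMSO wells.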"}, "[3]": {"molecular_target": "Pyruvate kinase PKM (Homo sapiens) (UniProt P14618)", "sequence (P14618 whole entry, looked up)": "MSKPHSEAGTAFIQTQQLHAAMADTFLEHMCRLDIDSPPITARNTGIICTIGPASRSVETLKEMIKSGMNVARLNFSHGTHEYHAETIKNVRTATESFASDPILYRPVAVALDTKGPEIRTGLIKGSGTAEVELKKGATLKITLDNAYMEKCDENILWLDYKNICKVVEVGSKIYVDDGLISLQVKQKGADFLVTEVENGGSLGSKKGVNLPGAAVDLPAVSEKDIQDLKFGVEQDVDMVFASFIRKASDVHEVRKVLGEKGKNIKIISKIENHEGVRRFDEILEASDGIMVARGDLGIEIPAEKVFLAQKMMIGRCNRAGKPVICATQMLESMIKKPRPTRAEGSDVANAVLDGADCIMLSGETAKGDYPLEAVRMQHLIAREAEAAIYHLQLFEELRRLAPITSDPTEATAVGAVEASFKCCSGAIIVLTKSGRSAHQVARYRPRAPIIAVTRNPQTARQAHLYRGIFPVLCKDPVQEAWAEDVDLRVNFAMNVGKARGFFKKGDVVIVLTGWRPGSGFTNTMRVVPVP", "assay": "qHTS Assay for Activators of Human Muscle Pyruvate Kinase (AID 954; active means well fitted curve in the direction sought with a large enough effect, not every such curve was filed as active)", "procedure,_shortened": "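A coupled luminescent readout tracked ATP made from ADP by purified PKM2. Final conditions included 0.1 nM enzyme, PEP and ADP at 0.5 and 0.1 mM, pH 7.2 imidazole buffer with BSA, and a one-hour room-temperature reaction.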"}, "[4]": {"molecular_target": "Muscarinic acetylcholine receptor M1 (Rattus norvegicus) (UniProt P08482)", "sequence (P08482 whole entry, looked up)": "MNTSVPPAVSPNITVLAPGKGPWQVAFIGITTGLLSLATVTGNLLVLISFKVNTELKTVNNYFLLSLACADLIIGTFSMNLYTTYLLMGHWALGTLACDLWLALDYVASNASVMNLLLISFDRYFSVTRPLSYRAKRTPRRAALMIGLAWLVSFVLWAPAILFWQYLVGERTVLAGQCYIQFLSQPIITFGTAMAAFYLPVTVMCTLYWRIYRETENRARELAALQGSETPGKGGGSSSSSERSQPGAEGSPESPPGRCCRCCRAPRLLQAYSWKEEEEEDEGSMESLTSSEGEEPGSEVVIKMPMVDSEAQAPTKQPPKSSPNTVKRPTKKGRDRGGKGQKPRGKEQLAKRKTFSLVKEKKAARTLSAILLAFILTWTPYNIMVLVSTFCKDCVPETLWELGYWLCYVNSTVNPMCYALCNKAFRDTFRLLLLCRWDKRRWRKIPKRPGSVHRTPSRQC", "assay": "qHTS Assay for Antagonists of Acetylcholine Muscarinic M1 Receptor: Kinetic Measurement of Intracellular Calcium Response (AID 943)", "procedure,_shortened": "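Quantitative HTS in CHO-M1 (rat receptor) cells: 10 min compound exposure ahead of 100 nM carbachol, Fluo-4 fluorescence followed 4 min, value expressed as peak-to-basal ratio.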"}, "[5]": {"molecular_target": "Pyruvate kinase PKM (Homo sapiens) (UniProt P14618)", "assay": "qHTS Assay for Inhibitors of Human Muscle Pyruvate Kinase (AID 958)", "conditions": "purified human PKM enzyme activity", "procedure,_shortened": "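Human PKM2 activity is measured as ATP generation, detected by luciferase-coupled luminescence. The enzyme (0.1 nM) acts on 0.5 mM PEP and 0.1 mM ADP for 1 h at ambient temperature; data are normalized to uninhibited and full-inhibition wells.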"}, "[6]": {"molecular_target": "Pyruvate kinase (Leishmania mexicana) (UniProt Q27686)", "assay": "qHTS Validation Assay for Activators of Leishmania Mexicana Pyruvate Kinase (AID 959)", "procedure,_shortened": "as §1"}, "[7]": {"assay": "Confirmation and Secondary Assay for Modulators of Hemoglobin Beta Chain Splicing at IVS2 705 locus (AID 930)", "procedure,_shortened": "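Restored EGFP fluorescence after 2-day compound exposure reports splicing correction in IVS2-705 EGFP reporter HeLa cells; positive control was 500 nM splice-blocking PNA oligo. Signal measured as well total peak GFP intensity (488 nm excitation).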"}, "[8]": {"assay": "qHTS Assay for Identification of Small Molecule Antagonists for Thrombopoietin (TPO) Signaling Pathway (AID 918)", "conditions": "TPO-dependent cell signaling reporter, antagonist mode", "procedure,_shortened": "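Antagonist mode at EC50 TPO (26 pM) in IL-3-free medium; murine Ba/F3 cells with human TPO receptor and GPIIb-promoter luciferase, 24 hrs at 37 C before luminescent detection.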"}, "[9]": {"molecular_target": "Muscarinic acetylcholine receptor M1 (Rattus norvegicus) (UniProt P08482)", "assay": "qHTS Assay for Antagonists of Acetylcholine Muscarinic M1 Receptor: Measurement of IP-One Response (AID 944)", "procedure,_shortened": "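Antagonism was measured as loss of carbachol-driven (EC80) IP1 accumulation in CHO cells carrying rat M1, using a homogeneous IP-One TR-FRET kit read at 620 and 665 nm.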"}, "[10]": {"assay": "Cell Viability - LYMP2-001 (AID 921)", "procedure,_shortened": "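Human lymphoblastoid LYMP2-001 cells, 2500 per well, in complete medium, treated 24 h at 37 C. Viability from cellular ATP by CellTiter-Glo luminescence; AC50 from Hill-equation fits of qHTS concentration-response.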"}, "[11]": {"assay": "MultiTox-Fluor Cytotoxicity Assay - LYMP1-001 - Dead Cells (AID 946)", "procedure,_shortened": "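AC50 from Hill fit of concentration-response; data normalized to DMSO (basal) and 15 uM tetraoctylammonium bromide (100%). LYMP1-001 lymphoblastoid cells, 2500/well, 16 hr compound at 37 C; dead-cell protease fluorescence, Ex/Em 485/520.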"}, "[12]": {"assay": "MultiTox-Fluor Cytotoxicity Assay - LYMP1-001 - Live Cells (AID 947)"}, "[13]": {"assay": "Cell Viability - LYMP1-002 - Assay at 16 hr (AID 948)", "procedure,_shortened": "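LYMP1-002 human lymphoblastoid cells, 2500/well, were treated with compounds for 16 hr at 37 C in complete medium. Viability was read as intracellular ATP by CellTiter-Glo luminescence, and AC50 was derived from a Hill fit to concentration-response data.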"}, "[14]": {"assay": "MultiTox-Fluor Cytotoxicity Assay - LYMP1-002 - Live Cells (AID 955)", "procedure,_shortened": "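In this qHTS viability format, lymphoblastoid cells (LYMP1-002, human) received compound for 16 hr at 37 C. Fluorogenic GF-AFC cleavage by viable cells was detected at 405/510 nm after 1 h at room temperature.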"}, "[15]": {"assay": "Cell Viability - LYMP1-003 - Assay at 24 hr (AID 963)", "procedure,_shortened": "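The lymphoblastoid line was treated with titrated compounds for 24 hours, and viable cell number estimated from luciferase-based ATP luminescence.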"}, "[16]": {"assay": "Cell Viability - LYMP2-003 (AID 965)", "procedure,_shortened": "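Human lymphoblastoid LYMP2-003 cells, 2500/well, exposed to compounds for 24 h at 37 C in complete medium. Viability read as intracellular ATP by CellTiter-Glo luminescence; AC50 from Hill-equation fits of qHTS concentration-response data.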"}, "[17]": {"assay": "Cell Viability - LYMP2-004 (AID 966)", "procedure,_shortened": "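Viable-cell number estimated from ATP luminescence (CellTiter-Glo) in 2500 human lymphoblastoid cells/well after 24 hr at 37 C with compound. AC50 fitted to the standard Hill equation.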"}, "[18]": {"assay": "Cell Viability - LYMP2-005 (AID 967)", "procedure,_shortened": "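Human lymphoblastoid LYMP2-005 cells, 2,500 per well in complete medium, rested 5 h at 37C then compound-treated 24 h at 37C. Intracellular ATP read by CellTiter-Glo luminescence after 30 min at room temperature; AC50 from Hill-equation fits of concentration-response data.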"}, "[19]": {"assay": "Cell Viability - LYMP2-009 (AID 968)"}}, "note": "Inconclusive results are not listed. Where a call stands in place of a potency, no number is given. Active and inactive are the calls of the source. Unless noted, the call rests on the fitted dose curve; in most records, active means well fitted curve in the direction sought with a large enough effect; inconclusive means small, poorly fitted or top-dose-only effect, or another doubt; inactive means no such curve, though single readings can be large; an effect the other way counts as inactive or inconclusive."}
{"smiles": "Nc1nc2c(ncn2COC(CO)CO)c(=O)[nH]1", "values": [{"measurement": "Potency", "setting": "[1]", "value": "inactive"}, {"measurement": "Potency", "setting": "[2]", "value": "inactive"}, {"measurement": "outcome", "setting": "[3]", "value": "inactive"}]}
{"smiles": "Cn1ccc2cc3c(cc21)CCN3C(=O)Nc1cccnc1", "values": [{"measurement": "Potency", "setting": "[1]", "value": "1 µM (active)"}, {"measurement": "Potency", "setting": "[4]", "value": "inactive"}, {"measurement": "Potency", "setting": "[2]", "value": "7.94 µM (active)"}, {"measurement": "outcome", "setting": "[3]", "value": "inactive"}, {"measurement": "Potency", "setting": "[5]", "value": "6.31 µM (active)"}, {"measurement": "outcome", "setting": "[6]", "value": "inactive"}]}
{"smiles": "C[C@](N)(Cc1ccc(O)c(O)c1)C(=O)O", "values": [{"measurement": "Potency", "setting": "[1]", "value": "inactive"}, {"measurement": "Potency", "setting": "[2]", "value": "inactive"}, {"measurement": "outcome", "setting": "[3]", "value": "inactive"}]}
{"smiles": "O=C(C1CCCCC1)N1CC(=O)N2CCc3ccccc3C2C1", "note": "(centres undefined)", "values": [{"measurement": "Potency", "setting": "[1]", "value": "inactive"}, {"measurement": "outcome", "setting": "[7]", "value": "inactive"}, {"measurement": "outcome", "setting": "[3]", "value": "inactive"}]}
{"smiles": "Cc1cnc(C(=O)NCCc2ccc(S(=O)(=O)NC(=O)NC3CCCCC3)cc2)cn1", "values": [{"measurement": "Potency", "setting": "[1]", "value": "inactive"}, {"measurement": "Potency", "setting": "[2]", "value": "inactive"}, {"measurement": "outcome", "setting": "[3]", "value": "inactive"}]}
{"smiles": "O=C(c1ccc(OCCN2CCCCC2)cc1)c1c(-c2ccc(O)cc2)sc2cc(O)ccc12", "values": [{"measurement": "Potency", "setting": "[8]", "value": "15.8 µM (active)"}, {"measurement": "Potency", "setting": "[2]", "value": "inactive"}]}
{"smiles": "CN1CCC(=C2c3ccccc3C=Cc3ccccc32)CC1", "values": [{"measurement": "Potency", "setting": "[1]", "value": "inactive"}, {"measurement": "Potency", "setting": "[2]", "value": "inactive"}, {"measurement": "outcome", "setting": "[3]", "value": "inactive"}]}
{"smiles": "CCOC(=O)C(C)(C)Oc1ccc(Cl)cc1", "values": [{"measurement": "Potency", "setting": "[1]", "value": "inactive"}, {"measurement": "Potency", "setting": "[9]", "value": "inactive"}, {"measurement": "Potency", "setting": "[2]", "value": "inactive"}, {"measurement": "outcome", "setting": "[3]", "value": "inactive"}]}
{"smiles": "Clc1ccc2c(c1)C(N1CCNCC1)=Nc1ccccc1O2", "values": [{"measurement": "Potency", "setting": "[8]", "value": "10 µM (active)"}, {"measurement": "outcome", "setting": "[7]", "value": "inactive"}, {"measurement": "Potency", "setting": "[2]", "value": "inactive"}, {"measurement": "outcome", "setting": "[3]", "value": "inactive"}]}
{"smiles": "CCOC(=O)c1ncn2c1CN(C)C(=O)c1cc(F)ccc1-2", "values": [{"measurement": "Potency", "setting": "[1]", "value": "inactive"}, {"measurement": "Potency", "setting": "[2]", "value": "inactive"}, {"measurement": "outcome", "setting": "[3]", "value": "inactive"}]}
{"smiles": "CCOC(=O)Nc1ccc(NCc2ccc(F)cc2)nc1N", "values": [{"measurement": "Potency", "setting": "[1]", "value": "inactive"}, {"measurement": "Potency", "setting": "[4]", "value": "inactive"}, {"measurement": "Potency", "setting": "[9]", "value": "inactive"}, {"measurement": "Potency", "setting": "[2]", "value": "inactive"}, {"measurement": "outcome", "setting": "[3]", "value": "inactive"}]}
{"smiles": "NC(=O)OCC(COC(N)=O)c1ccccc1", "values": [{"measurement": "Potency", "setting": "[1]", "value": "inactive"}, {"measurement": "Potency", "setting": "[9]", "value": "inactive"}, {"measurement": "Potency", "setting": "[2]", "value": "inactive"}, {"measurement": "outcome", "setting": "[3]", "value": "inactive"}]}
{"smiles": "Fc1ccc([C@@H]2CCNC[C@H]2COc2ccc3c(c2)OCO3)cc1", "values": [{"measurement": "Potency", "setting": "[8]", "value": "12.6 µM (active)"}, {"measurement": "Potency", "setting": "[2]", "value": "inactive"}, {"measurement": "outcome", "setting": "[3]", "value": "inactive"}]}
{"smiles": "O=c1[nH]cc(F)c(=O)[nH]1", "values": [{"measurement": "outcome", "setting": "[10]", "value": "inactive"}, {"measurement": "outcome", "setting": "[7]", "value": "inactive"}, {"measurement": "Potency", "setting": "[2]", "value": "inactive"}, {"measurement": "Potency", "setting": "[11]", "value": "inactive"}, {"measurement": "outcome", "setting": "[12]", "value": "inactive"}, {"measurement": "outcome", "setting": "[13]", "value": "inactive"}, {"measurement": "outcome", "setting": "[3]", "value": "inactive"}, {"measurement": "outcome", "setting": "[14]", "value": "inactive"}, {"measurement": "outcome", "setting": "[15]", "value": "inactive"}, {"measurement": "outcome", "setting": "[16]", "value": "inactive"}, {"measurement": "outcome", "setting": "[17]", "value": "inactive"}, {"measurement": "outcome", "setting": "[18]", "value": "inactive"}, {"measurement": "outcome", "setting": "[19]", "value": "inactive"}]}
